# Source: PubChem BioAssay (EPA / NIEHS)
# Inconclusive results are not listed. A structure can be active in one record and inactive in another. Calls of active or inactive are those of the source. Rule for the calls, unless noted: active = hit-call score of the fitted dose curve at least 0.9, where 1 is the maximum; inactive = score below 0.9.
# Assays:
# [1] = CCTE_Shafer_MEA_dev_correlation_coefficient_mean: CCTE's Neural Network Formation Assay for Mean Correlation Coefficient, Shafer Lab (AID 2284093);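 for AC50: well mean pairwise spike train correlation integrated as AUC over recording days 5 to 12; potency fitted for loss of correlation relative to DMSO vehicle wells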
# Summary of the method: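 Extracellular firing from rat cortical networks on 48-well MEAs, DMSO-referenced, negative fitting direction. Compound present from plating to DIV12; mean pairwise correlation per well integrated over DIV5–12 recordings by trapezoidal AUC.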
# [2] = UKN2_HCS_IMR90_neural_migration: University of Konstanz (UKN) Leist Lab Neural Crest Cell Migration Assay in human induced IMR90 Pluripotent Stem Cells (UKN2) (AID 2284204); settings: actives raise or lower the signal
# Summary of the method: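 Using a 96-well stopper format with PLO/laminin/fibronectin coating, neural crest cells from iPSC migrate in cytokine-supplemented N2-S medium; after 24 h, chemicals are applied for a further 24 h, then cells are imaged after dye staining.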
# [3] = IUF_NPC1b_proliferation_BrdU_72hr: Leibniz Research Institute for Environmental Medicine (IUF) 72-hour Neural Progenitor Cell Bromodeoxyuridine (BrdU) Proliferation Assay (NPC1b) (AID 2284207)
# Summary of the method: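 Neural progenitor spheres of human fetal origin are treated for three days; BrdU added for the last 16 h is quantified by luminescence ELISA, with DMSO as baseline and EGF/FGF omission as positive control.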
# [4] = IUF_NPC1a_proliferation_area_72hr: Leibniz Research Institute for Environmental Medicine (IUF) 72-hour Neural Progenitor Cell Proliferation Area Assay (NPC1a) (AID 2284208)
# Experimental: IUF_NPC1 is a cell-based, multiplexed assay that uses hNPC, a human primary neural progenitor cells, with measurements taken at 72 hours after chemical dosing in a 96-well plate. Human neural progenitor cells (hNPC) are generated from human fetal brain cortex at gestational week (GW) 16-19. Grown in suspension culture and under proliferative conditions (proliferation media and growth factors), these cells represent neural progenitor cell proliferation. In the NPC1 assay, hNPC's are exposed to the test compound for 72h. Cell proliferation is assessed as an increase in sphere area using automated phase contrast imaging and as incorporation of Bromodeoxyuridine (BrdU) during DNA synthesis using a luminescence-based cell proliferation ELISA. In parallel, the cell viability is assessed using an alamar blue viability assay and the cytotoxicity using a lactate dehydrogenase dependent membrane integrity assay.IUF_NPC1a_proliferation_area_72hr is one of 4 assay components measured from the IUF_NPC1 assay. It is designed to measure cell proliferation as assessed by an increase in sphere area over 72 h using automated phase contrast imaging.Data from the IUF_NPC1a_proliferation_area component was analyzed at the endpoint IUF_NPC1a_proliferation_area in the positive analysis fitting direction relative to DMSO as the negative control and baseline of activity. Using a type of growth reporter, gain or loss-of-signal activity can be used to understand cell proliferation effects.
# After the cell expansion period, the cells are cultured for up to four weeks in which they are passaged every week. Between one to three days after passaging, depending on the size chosen for passaging, spheres at a size of 0.3 mm are used in the assay. For the assessment of neural progenitor cell proliferation, the spheres are plated in poly-Hema coated 96-well U-bottom plates filled with proliferation medium containing growth factors (EGF and FGF). One 0.25 - 0.35 mm big sphere is plated in the middle of each well. Within 3 days NPCs proliferate and grow in size. Cultivation during the test method is performed at 37C and 5% CO2 at a pH of 7.2-7.6. As a positive control, spheres are cultivated in the absence of growth factors (EGF and FGF), which dramatically reduces proliferation. Exposure starts on the plating day (day 0) and is continued over three days, without chemical renewal, until the experiment is terminated. The assay is terminated by the assessment of cell viability, cytotoxicity, and proliferation by BrdU. All endpoints are generated from the same experimental run and from each well/sphere in the 96-well plate.
# [5] = IUF_NPC1_viability_72hr: Viability Assessment at 72 hours in the Leibniz Research Institute for Environmental Medicine (IUF) Neural Progenitor Cell Proliferation Assay (NPC1) (AID 2284209)
# Summary of the method: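 Spheres of primary human neural progenitors were plated singly in proliferation medium and treated for 72 h. Mitochondrial reduction of resazurin was then measured by fluorescence and analysed against DMSO controls.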
# [6] = CCTE_Mundy_HCI_Cortical_Synap_Neur_Matur_NeuriteSpotCountPerNeuriteLength: CCTE's Synaptogenesis and Neurite Maturation Assay in rat cortical cells for Neurite Spot Count per Neurite Length, Mundy Lab (AID 2284210)
# Summary of the method: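 Neurite-associated synapse density (synaptophysin puncta per unit neurite length) is measured by fluorescence high-content imaging in rat cortical cultures treated from DIV 7 and fixed at DIV 12, with DMSO as negative control.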
# [7] = CCTE_Mundy_HCI_Cortical_Synap_Neur_Matur_BPCount: CCTE's Synaptogenesis and Neurite Maturation Assay in rat cortical cells for Branch Point Count, Mundy Lab (AID 2284211)
# Summary of the method: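 HCI read-out of branch points from MAP2/synaptophysin/Hoechst immunofluorescence; rat cortical cultures, AraC DIV 5, dosing DIV 7, fixed DIV 12; fit in positive direction vs DMSO baseline.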
# [8] = CCTE_Mundy_HCI_Cortical_NOG_NeuriteCount: CCTE's Neurite Outgrowth Assay in rat cortical cells for Neurite Count, Mundy Lab (AID 2284212);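 note: cells fixed about two days after chemical exposure began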
# Summary of the method: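 Rat cortical primary cells; compound added 2 h post-plating, 1/10 dilution of working solution. Anti-betaIII-tubulin/AF488 ICC; ArrayScan neurite count vs DMSO.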
# [9] = CCTE_Shafer_MEA_acute_LDH: CCTE's Lactate Dehydrogenase Assay for Cytotoxicity in the Neural Acute Assay, Shafer Lab (AID 2284086; active = hit-call score of the fitted dose curve at least 0.9, where 1 is the maximum;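 note: active means LDH release rises above DMSO vehicle level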)
# Summary of the method: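 Medium collected from MEA wells of primary rat cortical cultures (DIV 13 or 15) immediately after 40 min chemical exposure is assayed spectrophotometrically for lactate dehydrogenase activity. Endpoint fitted in positive direction versus DMSO.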
# [10] = UKN4_HCS_LUHMES_neurite_outgrowth: University of Konstanz (UKN) Leist Lab Neurite Outgrowth Assay in human LUHMES cells (UKN4) (AID 2284206); settings: actives raise or lower the signal
# Summary of the method: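 Human LUHMES cells were differentiated for two days, replated and treated with chemicals for 24 h. Neurite outgrowth was quantified as calcein-stained neurite area by HCS imaging, fitted bidirectionally relative to DMSO.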
compound,measurement,setting,value
CC(C)c1c(C(=O)Nc2ccccc2)c(-c2ccccc2)c(-c2ccc(F)cc2)n1CC[C@@H](O)C[C@@H](O)CC(=O)O,AC50,[1],0.00805 µM (active)
same,outcome,[2],inactive
same,AC50,[3],1.7 µM (active)
same,outcome,[4],inactive
same,outcome,[5],inactive
same,AC50,[6],6.94 µM (active)
same,AC50,[7],0.779 µM (active)
same,AC50,[8],0.158 µM (active)
O=C(O)CCC(F)(F)C(F)(F)C(F)(F)C(F)(F)C(F)(F)F,outcome,[1],inactive
CCCCc1oc2ccccc2c1C(=O)c1cc(I)c(OCCN(CC)CC)c(I)c1,outcome,[9],inactive
Oc1c(Cl)cc(Cl)cc1Sc1cc(Cl)cc(Cl)c1O,outcome,[9],inactive
O=C(OC(=O)C(F)(F)C(F)(F)F)C(F)(F)C(F)(F)F,outcome,[1],inactive
CCCCCCCCCCCC,outcome,[9],inactive
O=C(F)C(F)(F)C(F)(F)C(F)(F)C(=O)F,outcome,[1],inactive
CN(Cc1cnc2nc(N)nc(N)c2n1)c1ccc(C(=O)N[C@@H](CCC(=O)O)C(=O)O)cc1,AC50,[1],0.0189 µM (active)
same,outcome,[6],inactive
same,AC50,[7],0.0449 µM (active)
same,outcome,[8],inactive
Nc1ccn([C@@H]2O[C@H](CO)[C@@H](O)C2O)c(=O)n1 (stereo not given in full),AC50,[1],0.0919 µM (active)
same,outcome,[2],inactive
same,outcome,[10],inactive
same,outcome,[6],inactive
NC(C(F)(F)F)C(F)(F)F,outcome,[1],inactive
FCOC(C(F)(F)F)C(F)(F)F,outcome,[1],inactive
O=C(C=C(O)C(F)(F)F)C(F)(F)F,outcome,[1],inactive
O=CC(F)(F)C(F)(F)C(F)(F)C(F)F,outcome,[1],inactive
COC(=O)C(F)(F)C(F)(F)C(F)(F)F,outcome,[1],inactive
OCC(F)(F)C(F)(F)C(F)(F)C(F)(F)C(F)(F)C(F)(F)C(F)(F)C(F)(F)C(F)(F)C(F)(F)C(F)(F)F,AC50,[1],8.06 µM (active)
same,outcome,[1],inactive
OCC(CO)(CBr)CBr,outcome,[9],inactive
Oc1ccc(Cc2ccccc2O)cc1,outcome,[9],inactive
O=P(O)(O)CCC(F)(F)C(F)(F)C(F)(F)C(F)(F)C(F)(F)C(F)(F)C(F)(F)C(F)(F)F,AC50,[1],6.27 µM (active)
CN(C)CCOC(c1ccccc1)c1ccccc1,outcome,[9],inactive
same,AC50,[1],15.5 µM (active)
O=P(O)(O)CCC(F)(F)C(F)(F)C(F)(F)C(F)(F)C(F)(F)C(F)(F)F,outcome,[1],inactive
